Test results reported in ChEMBL document CHEMBL3433997, “St. Jude Leishmania screening dataset” (2016).

Experiments:
Format in all cases: functional
[1] = molecular target: Solute carrier family 2, facilitated glucose transporter member 1 (Homo sapiens) (UniProt P11166); assay: ST_JUDE_LEISH: Cytotoxicity at 2uM final concentration against transgenic Leishmania Mexicana promastigotes LmGLUT1 that are glucose transport deficient and complemented with the human glucose transporter GLUT1. Activity is measured by DNA content using SYBR green in vitro
Solute carrier family 2, facilitated glucose transporter member 1 (Homo sapiens), sequence (P11166 whole entry): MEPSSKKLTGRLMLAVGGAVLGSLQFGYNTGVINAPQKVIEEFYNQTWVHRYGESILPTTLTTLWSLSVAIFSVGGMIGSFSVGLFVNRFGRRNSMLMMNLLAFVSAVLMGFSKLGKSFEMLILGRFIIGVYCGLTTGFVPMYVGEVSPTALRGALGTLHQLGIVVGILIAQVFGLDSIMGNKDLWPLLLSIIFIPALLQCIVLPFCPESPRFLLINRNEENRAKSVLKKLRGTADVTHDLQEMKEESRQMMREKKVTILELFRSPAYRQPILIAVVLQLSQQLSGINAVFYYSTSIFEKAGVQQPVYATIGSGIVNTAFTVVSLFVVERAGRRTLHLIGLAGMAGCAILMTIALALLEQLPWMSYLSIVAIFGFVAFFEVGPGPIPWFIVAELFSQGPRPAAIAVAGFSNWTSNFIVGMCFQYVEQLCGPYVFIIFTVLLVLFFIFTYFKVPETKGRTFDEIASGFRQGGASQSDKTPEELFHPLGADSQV

[2] = molecular target: Hexose transporter 1 (Plasmodium falciparum) (UniProt O97467); assay: ST_JUDE_LEISH: Cytotoxicity at 2uM final concentration against transgenic Leishmania Mexicana promastigotes LmPfHT that are glucose transport deficient and complemented with the Plasmodium falciparum hexose transporter. Activity is measured by DNA content using SYBR green in vitro
[3] = molecular target: Glucose transporter (Leishmania mexicana) (UniProt O61059); assay: ST_JUDE_LEISH: Cytotoxicity at 2uM final concentration against transgenic Leishmania Mexicana promastigotes LmGT2 that are glucose transport deficient and complemented with the L. Mexicana glucose transporter 2. Activity is measured by DNA content using SYBR green in vitro

| SMILES | inhibition [1] [%] | inhibition [2] [%] | inhibition [3] [%] |
| --- | --- | --- | --- |
| O=C(/C=C/c1cccc(C(F)(F)F)c1)NCCCCCN1CCN(C(=O)Nc2ccc(Cl)c(Cl)c2)CC1 | 2.21 | 2.33 | 1.97 |
| Cc1cccc2nc(-c3cccc(-c4cccc(NC(=O)NCc5ccccc5)c4)c3)[nH]c12 | 3.73 | 5.29 | -4.27 |
| Cc1cccn2c(=O)c3cc(C(=O)NCc4cccnc4)c(=N)n(CCc4ccccc4)c3nc12 | 3.35 | 4.08 | 1.6 |
| FC(F)(F)CNc1nc(Nc2ccc3ncccc3c2)nc2[nH]ccc12 | 21.8 | 17.9 | 8.14 |
| CC1CCCCN1S(=O)(=O)c1ccc(NC(=O)c2cc(-c3ccccc3O)n[nH]2)cc1 (stereo not given) | 1.2 | 1.81 | -1.06 |
| C=C(C)COc1ccc(-c2n[nH]c(C(F)(F)F)c2-c2ccccc2OC)c(O)c1 | 8.67 | 6.88 | 6.48 |
| NS(=O)(=O)NCCCN1CCN(c2ccccc2)CC1 | 1.95 | 1.37 | 1.5 |
| Nc1cccc(CNCc2cccc(-c3ccc(-c4nc5ccccc5[nH]4)s3)c2)c1 | 7.77 | 8.55 | 5.7 |
| Cc1ccc(CNC(=O)[C@H](Cc2ccccc2)Nc2ccnc(NCC3CCCCC3)n2)cc1 | 7.85 | 4.83 | 3.01 |
| Cc1ccc(O)cc1Nc1c(C(N)=O)cnc2ccc(-c3cncs3)cc12 | -2.06 | -0.39 | -1.28 |
| CN1CCN(c2ccnc3ccc(NC(=O)Nc4ccc5ccccc5c4)cc23)CC1 | 2.79 | 1.63 | 2.8 |
| C=CCOC(=O)N1CCC(CNCc2cccc(-c3ccc(-c4nc5ccccc5[nH]4)s3)c2)C1 (stereo not given) | 1.51 | 1.79 | 1.26 |
| CCCN(CCCCNC(=O)c1ccc(-c2cccnc2)cc1)C1CCc2c(O)cccc2C1 (stereo not given) | 3.63 | 2.13 | 3.11 |
| O=C(NC1CCN(CCN2CCC(c3cn(CCO)c4ccccc34)CC2)CC1)c1ccc(-c2ccc(C(F)(F)F)cc2)cc1 | -1.51 | 3.18 | 0.94 |
| O=C(Nc1ccc2c(c1)CCNCC2)Nc1ccc2ccccc2c1 | 11.1 | 8.46 | 9.36 |
| OC(CNCc1cccc(Oc2ccc(Cl)cc2)c1)c1cc(C(F)(F)F)cc(C(F)(F)F)c1 (stereo not given) | 0.85 | -0.5 | -2.95 |
| CC(OC(=O)c1ccc(C(=O)NCC2CC2)cc1)C(C)(C)C (stereo not given) | 4.1 | 3.44 | -0.96 |
| NCCNc1ccnc2cc(Cl)ccc12 | 0.54 | 1.61 | 1.05 |
| O=[N+]([O-])c1cccc(CNCC2CCN(CCc3ccccc3)CC2)c1 | 2.35 | 1.86 | 2.16 |
| c1ccc(OCCCCN2CCCCC2)cc1 | 0.95 | 0.56 | -4.15 |
| O=C(Nc1ccnc(N2CC3CC2CN3Cc2cccc(O)c2)c1)c1ccc(F)cc1 (stereo not given) | 0.07 | -1.27 | 1.75 |
| O=C(NCCCCCN1CCC(c2c[nH]c3ccccc23)C1)Nc1ccc(Cl)c(Cl)c1 (stereo not given) | 3.7 | 3.21 | 2.22 |
| CN(C)CCN(C)Cc1ccc(-c2cccc(NC(=O)c3cccc(C#N)c3)c2)cc1 | 15.4 | 10.9 | 8.24 |
| CCN1CCN(CCCNc2c3ccc(Cl)cc3nc3ccc(O)cc23)CC1 | 0.03 | 0.02 | 0.06 |

| SMILES | inhibition [1] [%] | inhibition [2] [%] | inhibition [3] [%] |
| --- | --- | --- | --- |
| COCCNCc1ccc(-c2ccccc2CNC2CCN(Cc3ccccc3)CC2)cc1 | 1.97 | 2.36 | -0.28 |
| O=C(Nc1nc(-c2cc(F)ccc2F)cs1)c1cncc(Br)c1 | 4.6 | 1.79 | 1.42 |
| COc1ccc2nc(C)cc(NC3Cc4ccccc4C3)c2c1 | 7.7 | 5.19 | 0.76 |
| COc1ccc2c(c1)CCCC2NCCCCNC(=O)c1ccc(NC(=O)c2ccc(Cl)cc2)cc1 (stereo not given) | 1.92 | 0.37 | 0.82 |
| Oc1ccc2[nH]cc(C3CCN(CCCNCc4ccc(-c5ccccc5)cc4)CC3)c2c1 | 5.26 | 8.52 | 2.61 |
| N=C1c2ccccc2CN1CC(=O)c1ccc(Cl)c(Cl)c1 | 0.66 | 2.37 | 2.53 |
| O=C(Cn1c(CCc2cccc(F)c2F)nc(=O)c2ccccc21)N(Cc1ccc(-c2ccc(C(F)(F)F)cc2)cc1)C1CCN(C2CCSCC2)CC1 | 1.28 | -2.32 | 3.92 |
| COc1ccc(NC(=O)[C@H](Cc2ccccc2)Nc2nc(NCCN3CCCC3)ncc2C)cc1 | 1.71 | 2.57 | 3.02 |
| CN(C)CCOc1ccc(-c2cc(-c3ccc(Cl)c(O)c3)c(-c3ccnc(N)n3)o2)cc1 | 2.11 | 2.73 | 3.05 |
| Cc1nnsc1C(=O)Nc1cccc(-c2ccc(-c3nc4cccc(C)c4[nH]3)s2)c1 | 1.88 | 1.77 | 3.82 |
| O=C(Cc1ccccc1)NC1(c2ccccc2)CCN(CCc2c[nH]c3ccc(F)cc23)CC1 | -0.99 | 0.25 | -0.69 |
| CC(=O)Nc1ccc(CCNC(C)Cc2ccc(C(=O)Nc3ccc(CC(C)NCCc4cccc(Cl)c4)cc3)cc2)cc1 (stereo not given) | 2.17 | -1.77 | 0.98 |
| CN(C)c1ccc(CN2CCC(NC(=O)c3ccc(-c4cccc(C(F)(F)F)c4)s3)CC2)cc1 | 1.92 | -0.72 | 5.11 |
| O=C(Nc1ccc(C(=O)Oc2cccc3ccccc23)cc1)N[C@@H](Cc1ccc(O)cc1)C(=O)NC1CCN(Cc2ccc(O)cc2)C1 (stereo not given in full) | 20.6 | 17.7 | 17.4 |
| COc1ccc(NC(=O)NC2CCN(CCCOc3ccnc4cc(Cl)ccc34)C2)cc1OC (stereo not given) | -0.88 | -0.13 | -0.69 |
| CC(=O)Nc1ccc(OCCN(Cc2ccccc2OC(F)(F)F)c2ccc(C(F)(F)F)c(C#N)c2)c(Cl)c1 | 2.43 | 2.88 | 4.14 |
| Oc1cccc(-c2cnc3ccc(NCc4ccc(F)cc4)nn23)c1 | -3.17 | 0.63 | -1.63 |
| CC(=O)Nc1ccccc1OCc1cc2cc(C(=O)N3CCC(N4C(=O)OCc5ccccc54)CC3)ccc2o1 | 4.21 | 2.89 | 4.49 |
| Cc1cc(NC(=O)c2coc3cc(F)c(N4CC(C)N(C)C(C)C4)cc23)ccc1-n1ccnc1 (stereo not given) | 2.32 | 1.16 | -1.58 |
| CCOC(=O)N/N=C/[C@H](CCc1ccccc1)NC(=O)[C@H](CC(C)C)NC(=O)c1cc2cccc(OC)c2o1 | 4.25 | 5.56 | 5.67 |
| CCCCNC(=O)C1CCCN(C(=O)c2ccc(O)c(-c3ccc(Cl)c(Cl)c3)c2)C1 (stereo not given) | 1.28 | 1.16 | 0.69 |
| COc1ccc2ccccc2c1CCCCN1CCN(CC(c2ccc(F)cc2)N2CCN(C3CCCC3)CC2)CC1 (stereo not given) | 2.16 | 4.07 | 1.41 |
| Cc1cc(N2CCOCC2)nc2ccc(NC(=O)c3ccc(Cl)c([N+](=O)[O-])c3)cc12 | 5.45 | 3.08 | 2.75 |
| CC(C)n1cc(CN2CCCC(C(=O)Nc3cccc(-c4cc5ccccc5[nH]4)c3)C2)cn1 (stereo not given) | 2.2 | -0.11 | -0.59 |

| SMILES | inhibition [1] [%] | inhibition [2] [%] | inhibition [3] [%] |
| --- | --- | --- | --- |
| CCc1cn2c3c(cc(C(=O)N[C@@H](Cc4ccccc4)[C@H](O)CNC4CC4)cc13)N(CC)S(=O)(=O)CC2 | -0.74 | -0.31 | 0.02 |
| NC[C@H](CC1CCCCC1)NC(=O)c1ccc(-c2ccnc3[nH]ccc23)s1 | 7.16 | 3.21 | 2.91 |
| COc1ccc2ncc(OC)c(CCN3CC[C@@H](NCc4ccc5c(n4)NC(=O)CS5)[C@H](O)C3)c2n1 | 1.21 | 1.17 | -0.86 |
| CC(=O)Nc1nc(C(=O)Nc2ccc(-c3cccc(-c4nc5cc(F)ccc5[nH]4)c3)cc2)cs1 | 2.47 | 2.89 | 3.35 |
| CC(CN(C)C)C(=O)Nc1cccc(-c2ccc(-c3nc4ccccc4[nH]3)s2)c1 (stereo not given) | 9.63 | 9.45 | 3.78 |
| CCn1c(C2CCN(CCC3CCN(C(=O)/C=C/c4ccc(Cl)c(Cl)c4)CC3)CC2)nc2ccccc21 | 3.31 | 1.31 | 0.66 |
| Oc1ccc(Cl)cc1CN1CCC2(CCCN(CC3CCC3)C2)C1 (stereo not given) | -3 | -0.63 | 1.23 |
| CCOC(=O)NCCSC(C)(C)[C@H](NC(=O)[C@H](Cc1cc2ccccc2s1)[C@H](CC)N(O)C=O)C(=O)Nc1nccs1 | 0.32 | 0.28 | -0.04 |
| CC(C)(C)c1ccc(NC(=O)c2cccc(CN3CCCN(Cc4ccsc4)CC3)c2)cc1 | 5.17 | 1.84 | 1.41 |
| O=C(Nc1cccc(-c2cccc(-c3nc4cc(C(F)(F)F)ccc4[nH]3)c2)c1)c1ccc(=O)[nH]n1 | 10.7 | 9.47 | 9.62 |
| Cc1cnc(CNCc2ccc(S(=O)(=O)Nc3ccc(Oc4cccc(Cl)c4)cc3)cc2)cn1 | 5.34 | 2.83 | 2.07 |
| Cc1nc(-c2ccc(-c3ccc(NC(=O)c4coc5ccc(N6CC(C)NC(C)C6)cc45)cc3)c(C)c2)no1 (stereo not given) | 3.42 | 5.16 | 6.24 |
| O=C(Cc1ccccc1)NC(c1ccc(Cl)cc1)c1ccc2cccnc2c1O (stereo not given) | 6.92 | 4.47 | 1.97 |
| O=[N+]([O-])c1ccc(C2=NN(S(=O)(=O)c3c(Cl)cc(Cl)cc3Cl)CCCC2)cc1 | 0.34 | 0.56 | -0.34 |
| O=C(Nc1cccc(CN2CCCN(Cc3ccc(O)cc3)CC2)c1)c1cc2ccccc2s1 | -1.48 | 1.71 | -2.92 |
| O=S(=O)(NCCN1CCCC1)c1ccc(-c2ccc(CNCc3ccsc3)cc2)cc1 | 13.4 | 6.54 | 5.55 |
| Cc1cc(N[C@@H](Cc2ccccc2)C(=O)NCCOc2ccccc2)nc(NCCc2ccc(F)cc2)n1 | 15.1 | 11.7 | 10.1 |
| O=C(Nc1ccccc1-c1nc2ccccc2s1)C(Cl)(Cl)Cl | 0.49 | 1.24 | 0.54 |
| C[C@@]12C[C@@H](Nc3nc(NCCc4ccc(O)cc4)nc(N4CCNCC4)n3)C[C@@H](C1)c1cccc(Cl)c1O2 | -1.38 | -1.84 | 2.14 |
| COc1cc(C(=O)Nc2cccc(-c3cn4ccc(C)cc4n3)c2)cc(OC)c1OC | 17.1 | 8.22 | 6.63 |
| Cn1cc(CN2CCCC(COC(c3ccc(F)cc3)c3ccc(F)cc3)C2)cn1 (stereo not given) | 2.32 | 1.9 | 1.84 |
| O=C(Nc1ccccc1Br)c1cn(-c2ccccc2)nc1-c1cccc([N+](=O)[O-])c1 | 10.6 | 10.4 | 8.93 |
